# Results filed as inconclusive are left out. A number with no mark means an inactive call. Calls of active or inactive are those of the source. The call rests on the fitted dose curve.
# Molecular target: Acetylcholinesterase (Homo sapiens) (UniProt P22303)
# Assay: Acetylcholinesterase (AChE) small molecule antagonists: fluorescence cell-based qHTS assay (AID 1347398); further: nearly all actives have a fitted effect of over 50% in size
# Conditions: SH-SY5Y cells; Potency: AChE activity; outcome: AChE activity; series mostly up to 115 µM; activity change, negative = inhibition: at the top concentration
# In short: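 SH-SY5Y cells (2000/well), attached overnight, incubated with compound 30 min at 37 C. Acetylthiocholine plus Thiolite Green then added for 40 min at room temperature. Thiocholine fluorescence (Ex/Em 490/520 nm) reports cellular AChE activity.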
# On the % scale 0 is the no-effect control and ±100 the full control effect.
# Sequence of Acetylcholinesterase (Homo sapiens) (P22303 whole entry, looked up): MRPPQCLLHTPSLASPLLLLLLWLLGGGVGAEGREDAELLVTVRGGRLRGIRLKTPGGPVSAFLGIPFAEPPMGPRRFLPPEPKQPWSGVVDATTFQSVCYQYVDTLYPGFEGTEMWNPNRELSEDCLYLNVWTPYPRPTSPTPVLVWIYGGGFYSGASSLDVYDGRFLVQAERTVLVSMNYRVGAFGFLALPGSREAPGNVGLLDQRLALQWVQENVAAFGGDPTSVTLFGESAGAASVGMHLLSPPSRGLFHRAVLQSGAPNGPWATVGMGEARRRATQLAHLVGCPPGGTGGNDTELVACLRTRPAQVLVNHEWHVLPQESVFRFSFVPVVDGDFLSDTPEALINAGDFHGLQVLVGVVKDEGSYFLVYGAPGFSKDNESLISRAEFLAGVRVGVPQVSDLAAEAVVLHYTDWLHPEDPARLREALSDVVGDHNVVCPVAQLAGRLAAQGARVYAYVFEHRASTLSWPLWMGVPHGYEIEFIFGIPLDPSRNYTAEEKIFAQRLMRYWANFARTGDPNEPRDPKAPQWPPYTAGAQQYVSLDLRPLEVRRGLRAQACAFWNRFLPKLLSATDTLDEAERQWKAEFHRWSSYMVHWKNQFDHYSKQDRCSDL
SMILES,Potency,"activity change, negative = inhibition"
Nc1ccc2c(c1)C(=O)c1ccccc1C2=O,inactive,
C=C(C)C(=O)OCC(CC)(COC(=O)C(=C)C)COC(=O)C(=C)C,inactive,
CC1=C(CC(=O)O)c2cc(F)ccc2/C1=C\c1ccc(S(C)=O)cc1 (stereo not given),inactive,
Clc1cccc(Cl)n1,,0.644%
C=C(C)C(=O)OCCOC(=O)C(=C)C,inactive,
O=C(NCCN1CCOCC1)c1ccc(Cl)cc1,,19.9% [at 53.7 µM]
CCOC(=O)c1ccccc1C,,2.96%
CCC(C)(O)CCC=C(C)C (stereo not given),,3.6%
C[N+]1(C)CCC(=C(c2ccccc2)c2ccccc2)CC1,,10.8% [at 53.7 µM]
C=C(C)C(=O)OCCOCCOCCOCCOC(=O)C(=C)C,,0.33%
COc1cc2c(cc1OC)CN(C(=O)[C@H](C)N[C@@H](CCc1ccccc1)C(=O)O)[C@H](C(=O)O)C2,,7.69% [at 53.7 µM]
Nc1cc([N+](=O)[O-])cc(Cl)c1O,,-5.74%
c1ccc2ncccc2c1,inactive,
Cc1ccc(S(=O)(=O)O)c(C)c1,,2.4%
CC1=C(/C=C/C(C)=C/C=C/C(C)=C/C(=O)O)C(C)(C)CCC1,inactive,
O=C(O)c1ccc(Cl)c(Cl)c1,,-1.76%
O=C(Nc1cccc(Cl)c1)OCC#CCCl,,-5.25%
O=c1[nH]sc2cc(Cl)ccc12,,43.3% [at 53.7 µM]
CN1C(=O)c2ccccc2C1=O,,2.69%
CNCCCCOc1ccccc1Cc1ccccc1,,-20.6% [at 53.7 µM]

SMILES,Potency,"activity change, negative = inhibition"
Cc1[nH]c(C)c(Cl)c(=O)c1Cl,,-0.55% [at 23.8 µM]
Oc1cc(O)c(Cl)cc1Cl,,-1.04%
CC(=O)OC(C)OC(C)=O,,5.89%
O=c1[nH]cnc2[nH]ncc12,inactive,
CCCCCCCC(=O)OCC,,2.41%
COc1ccccc1OC(=O)Oc1ccccc1OC,,-0.512% [at 53.7 µM]
c1ccc(SCCSc2ccccc2)cc1,,-1.89%
CC(=O)OCC(=O)[C@@]12N=C(C)O[C@@H]1C[C@H]1[C@@H]3CCC4=CC(=O)C=C[C@]4(C)[C@H]3[C@@H](O)C[C@@]12C,inactive,
O=C(O)[C@@H](O)[C@H](O)[C@H](O)[C@@H](O)C(=O)O,,-3.64% [at 53.7 µM]
CCC(C)N (stereo not given),,1.14%
Nc1nc(=S)c2[nH]cnc2[nH]1,inactive,
CCc1cccc2c3c([nH]c12)C(CC)(CC(=O)O)OCC3 (stereo not given),inactive,
C[C@]12CC[C@@H]3c4ccc(O)cc4CC[C@H]3[C@@H]1CC[C@@H]2O,inactive,
CCN(CC)CCOC(=O)C(c1ccccc1)C1CCCCC1 (stereo not given),,-20.1% [at 53.7 µM]
CCN1CCN(C(=O)N[C@@H](C(=O)N[C@@H]2C(=O)N3[C@@H]2SC(C)(C)[C@H]3C(=O)O)c2ccccc2)C(=O)C1=O,,13.2% [at 53.7 µM]
CCCCCCCCCCCCOCC1CO1 (stereo not given),inactive,
O=c1oc(=O)c2cc3c(=O)oc(=O)c3cc12,inactive,
CC(C)(C)CCCCCCOC(=O)c1ccccc1C(=O)OCCCCCCC(C)(C)C,,-8.66%
CCCCCCCCCCCCOC(=O)c1cc(O)c(O)c(O)c1,inactive,
CCc1ccccc1,,-1.02%

# — PubChem BioAssay (Tox21)
